The whole screen tested about 310,000 compounds, of which about 14,000 (4.5%) showed an effect of 50% or more. The effect is printed as a negative number. Shown is part of a subset that was picked to be rich in strong results.

The values below come from PMC4336329 (PLoS ONE, 2015).
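Further: peak tail current of the secondary pulse compared with the same well before compound.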

In this assay the target is human ether-à-go-go-related gene (hERG) potassium channel (human, UniProt Q12809). The assay can be described thus: primary screen, population patch clamp on CHO cells stably expressing hERG; higher = less effect of the substance.
Chain of human ether-à-go-go-related gene (hERG) potassium channel (Q12809 whole entry, looked up): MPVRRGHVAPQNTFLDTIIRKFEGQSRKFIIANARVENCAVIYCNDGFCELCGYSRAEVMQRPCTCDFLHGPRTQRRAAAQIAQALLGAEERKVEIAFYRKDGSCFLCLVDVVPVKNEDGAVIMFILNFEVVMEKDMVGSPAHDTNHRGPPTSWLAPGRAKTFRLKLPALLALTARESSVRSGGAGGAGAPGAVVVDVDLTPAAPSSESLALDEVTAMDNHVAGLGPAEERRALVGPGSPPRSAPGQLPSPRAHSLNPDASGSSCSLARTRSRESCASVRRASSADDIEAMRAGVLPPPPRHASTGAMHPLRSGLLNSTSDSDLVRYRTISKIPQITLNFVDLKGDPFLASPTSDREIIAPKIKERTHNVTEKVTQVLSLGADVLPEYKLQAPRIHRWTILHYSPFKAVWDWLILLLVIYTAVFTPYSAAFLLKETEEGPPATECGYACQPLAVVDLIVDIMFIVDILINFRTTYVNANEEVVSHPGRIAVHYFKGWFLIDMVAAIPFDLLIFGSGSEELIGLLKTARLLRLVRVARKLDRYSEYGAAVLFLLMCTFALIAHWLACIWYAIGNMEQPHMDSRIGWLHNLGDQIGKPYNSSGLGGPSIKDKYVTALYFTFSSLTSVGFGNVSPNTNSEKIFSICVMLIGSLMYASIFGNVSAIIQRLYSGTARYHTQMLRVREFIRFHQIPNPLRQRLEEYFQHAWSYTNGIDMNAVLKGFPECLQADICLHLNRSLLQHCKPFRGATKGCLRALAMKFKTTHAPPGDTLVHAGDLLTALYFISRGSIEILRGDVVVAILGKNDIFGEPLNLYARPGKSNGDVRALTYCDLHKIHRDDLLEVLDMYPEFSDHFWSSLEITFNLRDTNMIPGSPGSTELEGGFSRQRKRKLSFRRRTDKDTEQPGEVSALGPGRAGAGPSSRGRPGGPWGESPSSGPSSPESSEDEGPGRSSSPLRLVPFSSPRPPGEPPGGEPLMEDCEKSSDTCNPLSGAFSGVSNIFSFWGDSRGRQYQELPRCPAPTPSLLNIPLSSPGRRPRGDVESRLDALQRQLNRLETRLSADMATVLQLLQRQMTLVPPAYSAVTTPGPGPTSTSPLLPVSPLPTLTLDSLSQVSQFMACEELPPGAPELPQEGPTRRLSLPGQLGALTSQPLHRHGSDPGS
For `Cc1oc2c(Cl)c(Cl)c(O)c(CN(C)C)c2c1C(=O)c1ccc(Cl)cc1`, the “hERG current change (%, negative = inhibition) at 10uM” value is -1.39%. As to `Cc1ccccc1-c1cccc([C@@H]2C[C@H]3CN(Cc4cccnc4)C(=O)[C@]34CCCN24)c1`, the “hERG current change (%, negative = inhibition) at 10uM” value was -59%. On to `COc1ccc(C(C)C)cc1S(=O)(=O)N1CCC(C(=O)NCc2cccnc2)CC1`, for which the “hERG current change (%, negative = inhibition) at 10uM” value is -5.48%. Next, `CC(C)c1ccc2c(c1)C(N1CCN(C)CC1)Cc1cccnc1S2.O=C(O)/C=C\C(=O)O` (stereo not shown): -50.6%. In the case of `C/C(CC(=O)Nc1ccc2ccccc2c1)=N\NC(=O)c1ccc(O)c(O)c1` it was -6.73%; in that of `Brc1ccc(CN2CCN(Cc3c[nH]c4ccccc34)CC2)cc1.O=C(O)C(=O)O`, -63.8%; in that of `CCC(=O)/C=C1\Sc2ccc(OC)cc2N1CCO`, -0.298%. In the case of `CCn1c(-c2cc(-c3cc(OC)ccc3OC)nc3ccccc23)n[nH]c1=S`, the “hERG current change (%, negative = inhibition) at 10uM” value turned out to be -10.3%.

For the compound `COc1cc(CNc2ccc(N3CCOCC3)cc2)cc(Br)c1OC`, the “hERG current change (%, negative = inhibition) at 10uM” value is -23.4%. Next, `Cc1c(C(=O)NC2CCCc3ccccc32)oc2ccc(S(=O)(=O)N3CCOCC3)cc12` (stereo not shown): -2.45%; `O=C(CN1CCN(CC(=O)Nc2ccccc2Cc2ccccc2)CC1)Nc1ccccc1Cl`: 20%. With `CC(C)NC1=C(Cl)C(=O)c2ccccc2C1=O`, the “hERG current change (%, negative = inhibition) at 10uM” value is on record as 4.34%. Next, `CN1CCN(c2c(/C=N/O)c3ccccc3n2C)CC1`: -51.5%.

With `CCc1ccc(CN(C)C(=O)CCc2nnc(-c3ccc(-c4ccccc4)cc3)o2)nc1`, the “hERG current change (%, negative = inhibition) at 10uM” value was -65.1%. Take `c1cnc2c(SCc3ccc(-c4nnco4)cc3)cccc2c1`: the “hERG current change (%, negative = inhibition) at 10uM” value turned out to be 1.45%.

As for `CCC(C)(C)n1nnnc1C(c1ccc(C)cc1)N1CCCC1.Cl` (stereo not shown), the “hERG current change (%, negative = inhibition) at 10uM” value is listed as -11.7%.

As for `CCn1cc2nc(SCC(=O)Nc3ccccc3F)n(Cc3ccccc3)c(=O)c2n1`, the “hERG current change (%, negative = inhibition) at 10uM” value is -70.6%. Next, `COc1cccc(NC(=O)CSc2ccc(-c3ccco3)nn2)c1`: -48.1%.

On to `CN1CCN(C2Cc3ccc(F)cc3Sc3cc(F)c(Cl)cc32)CC1.CS(=O)(=O)O.O` (stereo not shown), for which the “hERG current change (%, negative = inhibition) at 10uM” value is -77.3%.

Take `Cc1ccc(NC(=O)Nn2cnnc2)c(C)c1`: the “hERG current change (%, negative = inhibition) at 10uM” value is 1.62%. Turning to `CCCCc1cc(=O)oc2cc(OCC(=O)N[C@@H](Cc3ccccc3)C(=O)O)ccc12`, the “hERG current change (%, negative = inhibition) at 10uM” value is recorded as 6.13%. Next, `O=C(CSc1ccc(Cl)cc1)N/N=C/c1ccc([N+](=O)[O-])o1`: -12.5%. On to `N/C(=N\N=C\c1ccco1)SC1CC(=O)N(c2ccccc2)C1=O` (stereo not shown), for which the “hERG current change (%, negative = inhibition) at 10uM” value is given as 17.1%. In the case of `CC1c2c([nH]c3ccccc23)CCC1C(=O)O` (stereo not shown) it was 22.4%; in that of `O=C(O)C(Cc1ccccc1)n1cnnn1` (stereo not shown), 7.85%. For `O=C(CN1CCN(CC(=O)Nc2ccc(OCc3ccccc3)cc2)CC1)Nc1ccc(F)cc1`, the “hERG current change (%, negative = inhibition) at 10uM” value is listed as -72.5%.

On to `OCCCc1nc2ccccc2n1Cc1ccccc1`, for which the “hERG current change (%, negative = inhibition) at 10uM” value stood at 7.46%.

For the compound `CCOc1ccc2[nH]c3c(NCCOC)ncnc3c2c1`, the “hERG current change (%, negative = inhibition) at 10uM” value was -9.5%. As to `CCOc1ccccc1C1CC(=O)NC(SCC(=O)Nc2nccs2)=C1C#N` (stereo not shown), the “hERG current change (%, negative = inhibition) at 10uM” value is -0.586%.

With `Cc1oc(-c2cc(F)cc(F)c2)nc1CN1CCN(C(=O)c2ccco2)CC1`, the “hERG current change (%, negative = inhibition) at 10uM” value is listed as -40.5%. For the compound `Cn1c(SCC(=O)N2CCOCC2)nc2c(c1=O)SCC2`, the “hERG current change (%, negative = inhibition) at 10uM” value is 15.8%. Next, `CCOc1ccccc1C(=O)NCCNC(=O)c1ccccc1OCC`: -2.01%; `O=C(COc1ccc([N+](=O)[O-])cc1)NCc1cccnc1`: -33.4%.

Regarding `N#C/C(N)=C(/C#N)N=Cc1cccc(Cl)c1`, the “hERG current change (%, negative = inhibition) at 10uM” value is 4.99%.

Consider `Cc1ccccc1S(=O)(=O)Nc1nc2ccccc2nc1N1CCOCC1`, for which the “hERG current change (%, negative = inhibition) at 10uM” value was 7.22%.

Regarding `CCc1nnc(NC(=O)CSc2nnc(-c3cccnc3)n2CCc2ccccc2)s1`, the “hERG current change (%, negative = inhibition) at 10uM” value is reported as -2.07%. As to `CCOC(=O)N1CCC(N2Cc3cccc(C(=O)Nc4ccc(OC)c(OC)c4)c3C2=O)CC1`, the “hERG current change (%, negative = inhibition) at 10uM” value is given as -9.58%. In the case of `O=C(CN1C(=O)NC2(CCCc3ccccc32)C1=O)c1ccc(Br)cc1` (stereo not shown) it was -20.4%; in that of `COc1cc(CNCc2cccs2)ccc1OCc1ccccc1.Cl`, -31.8%. In the case of `Cc1c(C(=O)OCC(=O)N(C)c2ccccc2)oc2ccccc12` it was 3.17%. On to `O=C(c1ccc2c(=O)n3c(nc2c1)CCC3)N1CCN(S(=O)(=O)c2cccc(F)c2)CC1`, for which the “hERG current change (%, negative = inhibition) at 10uM” value is listed as -4.8%.

On to `O=[N+]([O-])c1cc(C(F)(F)F)ccc1NC1CCN(Cc2ccccc2)C1` (stereo not shown), for which the “hERG current change (%, negative = inhibition) at 10uM” value is -66.6%. Regarding `COc1ccc(NC(=O)CN2CCN(CC(=O)Nc3ccccc3Cl)CC2)c(OC)c1`, the “hERG current change (%, negative = inhibition) at 10uM” value is reported as -78%.
